In PubChem BioAssay (EPA / NIEHS):
The source made the active and inactive calls. Rule for the calls: active = hit-call score of the fitted dose curve at least 0.9, where 1 is the maximum; inactive = score below 0.9.

Legend:
[1] = read-out: Macrophage colony-stimulating factor (MCSF), CSF1 (gene 1435); experiment: BSK_hDFCGF_MCSF: BioMAP Diversity Plus: hDFCGF Assay for Macrophage colony-stimulating factor (MCSF) Biomarker Activity (AID 2283060); details: primary human foreskin fibroblasts; actives raise or lower the signal
Method in brief: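 Human foreskin primary fibroblasts were treated with test chemical for 24 h, and M-CSF was then measured by ELISA. Data were fitted bidirectionally against DMSO as the negative control and activity baseline.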

[2] = BSK_hDFCGF_SRB: Viability Assessment in the BioMAP Diversity Plus: hDFCGF Assay (AID 2283061); details: primary human foreskin fibroblasts;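 note: cells exposed to compound for 24 h before the read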
Method in brief: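 Human foreskin primary fibroblasts were treated with compound and assessed 24 h after dosing. Total protein was measured by sulforhodamine B staining (0.1% SRB after 10% TCA fixation, 560 nm read) as a cytotoxicity marker, with bidirectional fitting against DMSO baseline.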

[3] = read-out: TIMP metallopeptidase inhibitor 1 (TIMP1), TIMP1 (gene 7076); experiment: BSK_hDFCGF_TIMP1: BioMAP Diversity Plus: hDFCGF Assay for TIMP metallopeptidase inhibitor 1 (TIMP1) Biomarker Activity (AID 2283062); details: primary human foreskin fibroblasts; actives raise or lower the signal
Method in brief: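 Primary human foreskin fibroblasts in the hDFCGF system were dosed with compound for 24 h, then TIMP-1 was measured by ELISA. Activity was fitted bidirectionally relative to DMSO control; parallel SRB staining assessed cytotoxicity.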

[4] = read-out: Monokine induced gamma interferon (MIG), CXCL9 (gene 4283); experiment: BSK_hDFCGF_MIG: BioMAP Diversity Plus: hDFCGF Assay for Monokine induced gamma interferon (MIG) Biomarker Activity (AID 2283063); details: primary human foreskin fibroblasts; actives raise or lower the signal
Method in brief: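 ELISA read-out of MIG from primary human dermal fibroblasts 24 h post-dosing. Gain or loss of signal fitted bidirectionally, DMSO as baseline.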

[5] = read-out: Vascular cell adhesion molecule 1 (VCAM1), VCAM1 (gene 7412); experiment: BSK_hDFCGF_VCAM1: BioMAP Diversity Plus: hDFCGF Assay for Vascular cell adhesion molecule 1 (VCAM1) Biomarker Activity (AID 2283065); details: primary human foreskin fibroblasts; actives raise or lower the signal;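 for AC50: VCAM-1 protein level quantified by ELISA after 24 h chemical exposure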
Method in brief: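 Primary human foreskin fibroblasts (hDFCGF system) were dosed with chemical and VCAM-1 was measured by ELISA 24 h later. Bidirectional curve fitting used DMSO as negative control and activity baseline.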

[6] = read-out: Plasminogen activator inhibitor-1 (PAI1), SERPINE1 (gene 5054); experiment: BSK_hDFCGF_PAI1: BioMAP Diversity Plus: hDFCGF Assay for Plasminogen activator inhibitor-1 (PAI1) Biomarker Activity (AID 2283066); details: primary human foreskin fibroblasts; actives raise or lower the signal
Method in brief: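 PAI-1 levels in human dermal foreskin fibroblasts were quantified by ELISA 24 h after dosing, with gain or loss analysed against DMSO. Overt cytotoxicity was checked by sulforhodamine B total-protein staining in parallel cultures.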

[7] = read-out: Intercellular Adhesion Molecule 1 (ICAM1), ICAM1 (gene 3383); experiment: BSK_KF3CT_ICAM1: BioMAP Diversity Plus: KF3CT Assay for Intercellular Adhesion Molecule 1 (ICAM1) Biomarker Activity (AID 2283067); details: primary human keratinocytes with fibroblasts; actives raise or lower the signal
Method in brief: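 Human keratinocyte plus foreskin fibroblast primary co-culture was exposed to chemical for 24 h. ICAM-1 was then quantified by ELISA, and the data were fit bidirectionally against DMSO as the negative control and baseline.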

[8] = BSK_KF3CT_SRB: Viability Assessment in the BioMAP Diversity Plus: KF3CT Assay (AID 2283069); details: primary human keratinocytes with fibroblasts;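 note: fitted for both signal gain and loss against DMSO baseline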
Method in brief: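 Overt cytotoxicity is assessed as total protein by sulforhodamine B staining in parallel human skin co-cultures at 24 h after dosing. DMSO serves as negative control and baseline.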

[9] = read-out: Interleukin-1 alpha (IL1a), IL1A (gene 3552); experiment: BSK_KF3CT_IL1a: BioMAP Diversity Plus: KF3CT Assay for Interleukin-1 alpha (IL1a) Biomarker Activity (AID 2283070); details: primary human keratinocytes with fibroblasts; actives raise or lower the signal
Method in brief: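 Readout is IL-1a level by ELISA, compared bidirectionally with DMSO as baseline. Cells: human keratinocytes co-cultured with foreskin fibroblasts, harvested 24 h post-dose.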

[10] = read-out: TIMP metallopeptidase inhibitor 2 (TIMP2), TIMP2 (gene 7077); experiment: BSK_KF3CT_TIMP2: BioMAP Diversity Plus: KF3CT Assay for TIMP metallopeptidase inhibitor 2 (TIMP2) Biomarker Activity (AID 2283071); details: primary human keratinocytes with fibroblasts; actives raise or lower the signal
Method in brief: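 TIMP-2 measured by ELISA at 24 h in human keratinocyte/fibroblast primary co-cultures exposed to chemicals. Both increases and decreases were fitted against DMSO. Parallel cultures were stained with SRB for total protein as an overt-cytotoxicity check.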

[11] = read-out: Transforming growth factor beta 1 (TGFb1), TGFB1 (gene 7040); experiment: BSK_KF3CT_TGFb1: BioMAP Diversity Plus: KF3CT Assay for Transforming growth factor beta 1 (TGFb1) Biomarker Activity (AID 2283072); details: primary human keratinocytes with fibroblasts; actives raise or lower the signal
Method in brief: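 ELISA quantifies TGF-b1 at 24 h post-dose in a primary human skin co-culture of keratinocytes and fibroblasts, with gain or loss judged against DMSO. Parallel SRB total-protein staining flags overt cytotoxicity.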

[12] = read-out: C-C motif chemokine 2 (Homo sapiens) (UniProt P13500); experiment: BSK_KF3CT_MCP1: BioMAP Diversity Plus: KF3CT Assay for Monocyte Chemoattractant Protein 1 (MCP1/CCL2) Biomarker Activity (AID 2283073); details: primary human keratinocytes with fibroblasts; actives raise or lower the signal
Method in brief: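 Human keratinocyte plus foreskin fibroblast primary co-culture exposed to chemical for 24 h. MCP-1 levels measured by ELISA. Bidirectional curve fitting relative to DMSO negative control as baseline.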

[13] = read-out: Matrix Metallopeptidase 9 (MMP9), MMP9 (gene 4318); experiment: BSK_KF3CT_MMP9: BioMAP Diversity Plus: KF3CT Assay for Matrix Metallopeptidase 9 (MMP9) Biomarker Activity (AID 2283074); details: primary human keratinocytes with fibroblasts; actives raise or lower the signal;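 for AC50: MMP9 protein level quantified by ELISA in the co-culture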
Method in brief: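 Values come from bidirectional fitting relative to DMSO of MMP-9 levels, which were measured by ELISA. Measurements were taken 24 h after chemical dosing of a keratinocyte and foreskin fibroblast co-culture.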

[14] = read-out: urokinase plasminogen activator (uPA), PLAU (gene 5328); experiment: BSK_KF3CT_uPA: BioMAP Diversity Plus: KF3CT Assay for urokinase plasminogen activator (uPA) Biomarker Activity (AID 2283075); details: primary human keratinocytes with fibroblasts; actives raise or lower the signal
Method in brief: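 Values derive from bidirectional fitting against DMSO controls. Keratinocyte/foreskin fibroblast co-cultures received chemical; 24 h later uPA was detected by ELISA, with SRB total-protein staining in parallel wells for overt cytotoxicity.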

[15] = read-out: CD40, CD40 (gene 958); experiment: BSK_LPS_CD40: BioMAP Diversity Plus: LPS Assay for CD40 Biomarker Activity (AID 2283076); details: primary human HUVEC with PBMC; actives raise or lower the signal
Method in brief: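 Primary human umbilical vein endothelial cells co-cultured with peripheral blood mononuclear cells, LPS-stimulated, were dosed with chemical and read 24 h later. CD40 levels were measured by ELISA and fitted bidirectionally against DMSO as negative control and baseline.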

[16] = read-out: Interleukin-8 (IL8), CXCL8 (gene 3576); experiment: BSK_LPS_IL8: BioMAP Diversity Plus: LPS Assay for Interleukin-8 (IL8) Biomarker Activity (AID 2283078); details: primary human HUVEC with PBMC; actives raise or lower the signal
Method in brief: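 Human umbilical vein endothelial cells co-cultured with PBMC were stimulated with LPS; IL-8 levels were measured by ELISA 24 h after chemical dosing. Activity was fitted bidirectionally against DMSO as negative control and baseline.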

[17] = BSK_LPS_SRB: Viability Assessment in the BioMAP Diversity Plus: LPS Assay (AID 2283079); details: primary human HUVEC with PBMC;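 note: total protein by sulforhodamine B absorbance as a cytotoxicity measure; measured one day after compound addition; fitted in both directions against DMSO so loss or gain of signal counts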
Method in brief: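 Human umbilical vein endothelial cells co-cultured with PBMC (LPS system) were dosed for 24 h. Total protein was stained with 0.1% sulforhodamine B after 10% TCA fixation, read at 560 nm, and fitted bidirectionally against DMSO baseline.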

[18] = read-out: E-selectin (Homo sapiens) (UniProt P16581); experiment: BSK_LPS_Eselectin: BioMAP Diversity Plus: LPS Assay for Eselectin Biomarker Activity (AID 2283077); details: primary human HUVEC with PBMC; actives raise or lower the signal
Method in brief: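 Human umbilical vein endothelial cells co-cultured with peripheral blood mononuclear cells under LPS stimulation; E-selectin measured by ELISA 24 h after chemical dosing. Activity fitted bidirectionally against DMSO as negative control and baseline.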

[19] = read-out: Interferon-gamma inducible Protein 10 (IP10), CXCL10 (gene 3627); experiment: BSK_KF3CT_IP10: BioMAP Diversity Plus: KF3CT Assay for Interferon-gamma inducible Protein 10 (IP10) Biomarker Activity (AID 2283068); details: primary human keratinocytes with fibroblasts; actives raise or lower the signal
Method in brief: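 Signal is secreted/surface IP-10 by ELISA in a human primary skin co-culture of keratinocytes and foreskin fibroblasts, taken 24 h post-dosing; DMSO served as negative control.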

Measured: AC50

E-selectin (Homo sapiens), sequence (P16581 whole entry, looked up): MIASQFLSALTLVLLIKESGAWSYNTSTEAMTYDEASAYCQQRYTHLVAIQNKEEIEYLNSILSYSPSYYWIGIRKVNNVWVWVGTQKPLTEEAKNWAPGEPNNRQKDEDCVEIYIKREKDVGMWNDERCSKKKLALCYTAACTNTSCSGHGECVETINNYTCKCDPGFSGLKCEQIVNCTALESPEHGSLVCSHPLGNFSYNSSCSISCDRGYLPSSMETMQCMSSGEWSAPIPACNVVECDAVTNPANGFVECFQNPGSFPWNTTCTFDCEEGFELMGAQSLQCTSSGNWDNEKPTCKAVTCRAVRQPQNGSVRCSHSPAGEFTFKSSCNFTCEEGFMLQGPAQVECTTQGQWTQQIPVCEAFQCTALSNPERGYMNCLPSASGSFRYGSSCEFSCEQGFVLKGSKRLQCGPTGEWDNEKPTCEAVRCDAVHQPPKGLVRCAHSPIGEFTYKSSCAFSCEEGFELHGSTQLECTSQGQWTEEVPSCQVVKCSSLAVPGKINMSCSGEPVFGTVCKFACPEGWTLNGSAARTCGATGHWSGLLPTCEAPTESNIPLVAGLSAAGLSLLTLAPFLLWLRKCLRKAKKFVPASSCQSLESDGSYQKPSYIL

CC(C)(C)c1ccccc1OP(=O)(Oc1ccccc1)Oc1ccccc1
active: [1] 20 µM | [2] 25 µM | [3] 20 µM | [5] 20 µM | [9] 20 µM | [10] 20 µM | [13] 8.49 µM | [15] 25.3 µM | [16] 20 µM | [17] 20 µM
inactive: [4] | [6] | [7] | [8] | [11] | [12] | [14]

O=P(Oc1ccccc1)(Oc1ccccc1)Oc1ccccc1
active: [1] 10.9 µM | [6] 20 µM | [15] 23.6 µM | [16] 30.6 µM | [17] 30.6 µM
not listed: [10] | [19]
inactive: all other assays above

CCCCC(CC)COP(=O)(Oc1ccccc1)Oc1ccccc1 (stereo unspecified)
active: [1] 6.1 µM | [2] 4.47 µM | [3] 5.46 µM | [4] 11 µM | [5] 1.69 µM | [6] 6.48 µM | [8] 20 µM | [9] 5.46 µM | [11] 5.46 µM | [13] 3.71 µM | [14] 4.9 µM | [15] 13.5 µM | [18] 20 µM | [16] 20 µM | [17] 20 µM
inactive: [7] | [19] | [12]

N#Cc1cc([N+](=O)[O-])ccc1N
not listed: [10] | [18]
inactive: all other assays above

CCOP(=S)(Oc1ccc([N+](=O)[O-])cc1)c1ccccc1 (stereo unspecified)
active: [1] 7.24 µM | [5] 7.62 µM | [6] 3.35 µM
not listed: [18] | [19]
inactive: all other assays above

COP(=O)(CCC(=O)NCO)OC
not listed: [10] | [11] | [18] | [19]
inactive: all other assays above
